Measured values reported in PubChem BioAssay.
For some of these results: Results with a measured potency or affinity are listed apart. The source made the active and inactive calls. Unless noted, the rule behind the calls is not given here.

How the values were obtained:
[1] = antimalarial activity against Dd2 strain (AID 2302;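 active = growth inhibition above 50% at the single 2 µM test dose, taken to imply half-maximal potency below 2 µM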;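 note: 0% = DMSO untreated growth and 100% = chloroquine plus artemisinin killed control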); conditions: P. falciparum Dd2 in RBCs, LDH growth readout, 72 h; at 2 µM; hits give high values
[2] = HepG2 cytotoxicity, primary screen, cytotoxicity control for P. falciparum antimalarial project, cell-based, ATP luminescence (AID 2303;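 active = inhibition above 50%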;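 note: 0% = DMSO wells and 100% = digitonin-killed cells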); conditions: HepG2 viability, 24-48 h, at 10 µM, hits give high values
[3] = biological target: L-lactate dehydrogenase (Plasmodium falciparum (isolate CDC / Honduras)) (UniProt Q27743); assay: PfLDH activity inhibition – cell lysate, 3D7 strain, counter-screen for P. falciparum growth inhibition project (AID 2304);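 note: 0% = vehicle and 100% = reference inhibitor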; conditions: P. falciparum 3D7 crude extract, LDH APAD/NBT absorbance; at 2 µM; hits give high values
Chain of L-lactate dehydrogenase (Plasmodium falciparum (isolate CDC / Honduras)) (Q27743 whole entry, looked up): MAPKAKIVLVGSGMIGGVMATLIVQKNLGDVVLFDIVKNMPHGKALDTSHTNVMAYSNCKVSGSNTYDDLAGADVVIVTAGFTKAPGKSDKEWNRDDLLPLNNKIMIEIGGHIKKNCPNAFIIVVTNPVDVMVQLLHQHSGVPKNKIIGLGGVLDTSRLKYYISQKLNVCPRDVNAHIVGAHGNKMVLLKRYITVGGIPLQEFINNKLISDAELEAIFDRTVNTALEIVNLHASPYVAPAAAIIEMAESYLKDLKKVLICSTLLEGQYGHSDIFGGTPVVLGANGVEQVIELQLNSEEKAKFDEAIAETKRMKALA

[4] = inhibition of 3D7 malaria parasite growth – strain 3D7 (AID 2306);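 note: 0% = DMSO wells and 100% = chloroquine plus artemisinin control wells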; conditions: P. falciparum 3D7 erythrocytic growth, LDH absorbance, 72 h; at 2 µM; hits give high values
[5] = biological target: Calcium-dependent protein kinase 1 (Plasmodium falciparum (isolate 3D7)) (UniProt P62344); assay: PfCDPK1 kinase inhibitors, biochemical, TCAMS library (AID 1159585; cut-off not given, nearly all actives have IC50 up to about 0.98 µM;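 note: inhibitors leave more ATP so luminescence rises with inhibition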); conditions: recombinant PfCDPK1, Kinase-Glo ATP depletion luminescence
Chain of Calcium-dependent protein kinase 1 (Plasmodium falciparum (isolate 3D7)) (P62344 whole entry, looked up): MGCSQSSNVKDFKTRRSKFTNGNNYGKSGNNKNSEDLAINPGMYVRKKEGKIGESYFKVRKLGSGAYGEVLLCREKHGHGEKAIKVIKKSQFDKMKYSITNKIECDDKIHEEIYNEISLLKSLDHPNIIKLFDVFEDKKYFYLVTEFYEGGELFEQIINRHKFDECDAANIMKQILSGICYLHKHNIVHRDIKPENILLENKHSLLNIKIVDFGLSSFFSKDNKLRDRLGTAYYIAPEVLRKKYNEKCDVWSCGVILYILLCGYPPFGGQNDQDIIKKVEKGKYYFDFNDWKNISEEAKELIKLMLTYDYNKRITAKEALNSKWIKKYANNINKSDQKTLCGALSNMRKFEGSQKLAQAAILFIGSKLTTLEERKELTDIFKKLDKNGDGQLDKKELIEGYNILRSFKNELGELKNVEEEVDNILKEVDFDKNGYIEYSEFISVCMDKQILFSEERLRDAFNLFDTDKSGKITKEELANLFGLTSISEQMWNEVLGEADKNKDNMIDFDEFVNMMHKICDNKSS

[6] = biological target: Plasmodium falciparum protein kinase 6 (PK6, PF3D7_1337100) (UniProt Q8IDW1); assay: PfPK6 kinase inhibitors, biochemical, TCAMS library (AID 1159586); conditions: recombinant PfPK6, Kinase-Glo ATP depletion luminescence
Chain of Plasmodium falciparum protein kinase 6 (PK6, PF3D7_1337100) (Q8IDW1 1-305): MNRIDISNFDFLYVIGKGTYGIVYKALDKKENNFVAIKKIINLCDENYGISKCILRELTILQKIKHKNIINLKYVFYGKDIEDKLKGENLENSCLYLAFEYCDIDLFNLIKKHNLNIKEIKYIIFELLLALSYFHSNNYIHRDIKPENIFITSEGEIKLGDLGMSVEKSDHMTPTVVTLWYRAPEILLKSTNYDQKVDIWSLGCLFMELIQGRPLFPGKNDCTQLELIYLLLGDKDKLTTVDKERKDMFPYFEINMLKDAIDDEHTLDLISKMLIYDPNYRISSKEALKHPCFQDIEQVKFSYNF

[7] = biological target: Protein kinase 7 (PK7), Plasmodium falciparum 3D7 (PF3D7_0213400) (UniProt Q7YTF7); assay: inhibition of Plasmodium PK7 catalytic activity – biochemical, TCAMS antimalarial set, Kinase-Glo luminescence (AID 1159587); conditions: recombinant PfPK7, Kinase-Glo ATP depletion luminescence
Chain of Protein kinase 7 (PK7), Plasmodium falciparum 3D7 (PF3D7_0213400) (Q7YTF7 1-343): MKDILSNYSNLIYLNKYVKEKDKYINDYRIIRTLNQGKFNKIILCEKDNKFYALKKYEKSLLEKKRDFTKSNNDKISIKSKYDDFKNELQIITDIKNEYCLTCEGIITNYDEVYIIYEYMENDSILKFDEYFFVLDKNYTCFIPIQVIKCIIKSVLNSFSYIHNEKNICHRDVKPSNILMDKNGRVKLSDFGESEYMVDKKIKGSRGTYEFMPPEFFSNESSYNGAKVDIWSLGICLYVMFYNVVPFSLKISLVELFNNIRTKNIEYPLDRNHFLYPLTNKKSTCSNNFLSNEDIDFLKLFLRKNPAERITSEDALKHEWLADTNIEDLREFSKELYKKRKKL

[8] = biological target: Calcium-dependent protein kinase 4 (Plasmodium falciparum (isolate 3D7)) (UniProt Q8IBS5); assay: PfCDPK4 kinase inhibitors, biochemical, TCAMS library (AID 1159588; cut-off not given, nearly all actives have IC50 up to about 0.91 µM); conditions: recombinant PfCDPK4, Kinase-Glo ATP depletion luminescence
Chain of Calcium-dependent protein kinase 4 (Plasmodium falciparum (isolate 3D7)) (Q8IBS5 whole entry, looked up): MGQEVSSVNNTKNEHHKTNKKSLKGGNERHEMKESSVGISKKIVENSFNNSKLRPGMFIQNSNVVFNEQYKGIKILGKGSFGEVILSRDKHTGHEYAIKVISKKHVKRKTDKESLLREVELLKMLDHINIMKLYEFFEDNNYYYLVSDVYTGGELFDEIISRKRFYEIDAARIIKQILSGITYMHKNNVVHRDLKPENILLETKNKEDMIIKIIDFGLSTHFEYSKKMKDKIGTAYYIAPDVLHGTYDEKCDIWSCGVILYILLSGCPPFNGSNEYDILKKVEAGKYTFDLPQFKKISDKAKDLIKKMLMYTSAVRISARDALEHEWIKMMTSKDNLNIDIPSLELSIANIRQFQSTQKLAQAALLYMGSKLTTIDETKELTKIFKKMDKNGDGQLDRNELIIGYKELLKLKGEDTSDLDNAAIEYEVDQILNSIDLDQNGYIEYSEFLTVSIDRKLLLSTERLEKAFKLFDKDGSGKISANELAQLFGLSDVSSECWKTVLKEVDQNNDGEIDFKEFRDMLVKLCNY

Cc1ccc(NC(=O)NC2CCN(CCCCCNC(=O)/C=C/c3ccc(Cl)c(Cl)c3)CC2)cc1C
active: growth inhibition [4] 101%
inactive: growth inhibition [1] 25% | inhibition [2] 36% | inhibition [3] -3% | outcome [5] | outcome [6] | outcome [7] | outcome [8]

CS(=O)(=O)c1ccc(OCCCN(Cc2ccccc2C(F)(F)F)c2ccc(C#N)c(C(F)(F)F)c2)cc1
active: growth inhibition [1] 76% | growth inhibition [4] 94%
inactive: inhibition [2] 4% | inhibition [3] -5% | outcome [5] | outcome [6] | outcome [7] | outcome [8]

CCC(C)NC(=O)CN1CN(c2ccccc2)C2(CCN(C(=O)c3ccc4ccccc4c3)CC2)C1=O (stereo not given)
inactive: inhibition [2] -6% | inhibition [3] -2% | outcome [5] | outcome [6] | outcome [7] | outcome [8]
active: growth inhibition [1] 78% | growth inhibition [4] 95%

COc1ccccc1C1CCN(CCN2CCC(NC(=O)c3ccc(-c4ccc(C#N)cc4)cc3)CC2)CC1
active: growth inhibition [4] 99%
inactive: growth inhibition [1] 42% | inhibition [2] 31% | inhibition [3] -5% | outcome [5] | outcome [6] | outcome [7] | outcome [8]

O=C(Nc1cccnc1)c1cc(-c2cccnc2)nc2ccc(Cl)cc12
inactive: inhibition [2] 45% | inhibition [3] -6% | outcome [5] | outcome [6] | outcome [7] | outcome [8]
active: growth inhibition [1] 50% | growth inhibition [4] 97%

CC(C)(C)c1ccc(Cn2c(=N)n(CC(=O)c3ccc(-c4ccccc4)cc3)c3ccccc32)cc1
inactive: inhibition [3] -5% | outcome [5] | outcome [6] | outcome [7] | outcome [8]
active: growth inhibition [1] 50% | inhibition [2] 63% | growth inhibition [4] 98%

Oc1ccc(CCCc2cc(Oc3c(I)cc(CCc4ncc[nH]4)cc3I)ccc2O)cc1
active: growth inhibition [4] 95%
inactive: growth inhibition [1] 7% | inhibition [2] 26% | inhibition [3] -9% | outcome [5] | outcome [6] | outcome [7] | outcome [8]

Cc1cccc(C(=O)Nc2ccnc(N3CCC(N(C)Cc4ccc(C#N)cc4)CC3)c2)c1
inactive: growth inhibition [1] 6% | inhibition [2] 12% | inhibition [3] -4% | outcome [5] | outcome [6] | outcome [7] | outcome [8]
active: growth inhibition [4] 94%

CN1Cc2cc(NC(=O)/C=C/c3ccccc3Cl)ccc2C(C)(C)C1
inactive: inhibition [2] 12% | inhibition [3] -3% | outcome [5] | outcome [6] | outcome [7] | outcome [8]
active: growth inhibition [1] 96% | growth inhibition [4] 99%

C=C(C)COc1ccc(-c2n[nH]c(C(F)(F)F)c2-c2ccccc2OC)c(O)c1
inactive: inhibition [2] 19% | inhibition [3] -5% | outcome [5] | outcome [6] | outcome [7] | outcome [8]
active: growth inhibition [1] 72% | growth inhibition [4] 98%

O=C(C=Cc1ccc(Cl)c(Cl)c1)NCCCCCN1CCC(CCCNC(=O)/C=C/c2ccccc2)CC1
active: inhibition [2] 50% | growth inhibition [4] 96%
inactive: growth inhibition [1] 33% | inhibition [3] -9% | outcome [5] | outcome [6] | outcome [7] | outcome [8]

O=C(Nc1cccc(-c2ccc(-c3nc4ccc(C(F)(F)F)cc4[nH]3)cc2)c1)c1ccncc1
inactive: inhibition [3] -1% | outcome [5] | outcome [6] | outcome [7] | outcome [8]
active: growth inhibition [1] 90% | inhibition [2] 79% | growth inhibition [4] 100%

CC(C)CCNC(=O)C1Cc2c([nH]c3ccc(Br)cc23)C2(CCN(CCc3ccccc3)CC2)N1 (stereo not given)
active: growth inhibition [1] 61% | growth inhibition [4] 101%
inactive: inhibition [2] 25% | inhibition [3] 2% | outcome [5] | outcome [6] | outcome [7] | outcome [8]

Nc1cccc(CNCc2cccc(-c3cccc(-c4nc5ccccc5[nH]4)c3)c2)c1
active: growth inhibition [1] 84% | growth inhibition [4] 101%
inactive: inhibition [2] 1% | inhibition [3] -7% | outcome [5] | outcome [6] | outcome [7] | outcome [8]

COc1ccc(N2CCN(CCCCNC(=O)c3ccc(NC(=O)c4cc(C(F)(F)F)cc(C(F)(F)F)c4)cc3)CC2)cc1OC
inactive: inhibition [2] 9% | inhibition [3] 1% | outcome [5] | outcome [6] | outcome [7] | outcome [8]
active: growth inhibition [1] 100% | growth inhibition [4] 101%

Cc1ccc(-n2c(=O)c3c(n4c(SC(C)C)nnc24)-c2ccccc2CC32CCCCC2)cc1
active: growth inhibition [1] 88% | growth inhibition [4] 95%
inactive: inhibition [2] 8% | inhibition [3] 0% | outcome [5] | outcome [6] | outcome [7] | outcome [8]

CC(C)c1ccc(NC(=O)c2cccc(CN3CCCN(Cc4cccc(C#N)c4)CC3)c2)cc1
active: growth inhibition [4] 93%
inactive: growth inhibition [1] 15% | inhibition [2] 48% | inhibition [3] -5% | outcome [5] | outcome [6] | outcome [7] | outcome [8]

CCCCN(CCCC)C(=N)c1cccc2c1CCCC2
active: growth inhibition [4] 95%
inactive: growth inhibition [1] 9% | inhibition [2] 11% | inhibition [3] -2% | outcome [5] | outcome [6] | outcome [7] | outcome [8]

CCCC(C)N(Cc1ccc(C(C)(C)C)cc1)C(=O)c1cccc(OC)c1 (stereo not given)
inactive: inhibition [2] 9% | inhibition [3] 1% | outcome [5] | outcome [6] | outcome [7] | outcome [8]
active: growth inhibition [1] 89% | growth inhibition [4] 100%

Nc1cc(-c2ccc3ccccc3c2)nc2ccccc12
inactive: inhibition [2] 19% | inhibition [3] -2% | outcome [5] | outcome [6] | outcome [7] | outcome [8]
active: growth inhibition [1] 52% | growth inhibition [4] 99%
